Source: PubChem (Broad Institute)
MITF act – activators of MITF-driven TRPM1 promoter activity in SK-MEL-5 cells; SK-MEL-5 TRPM1-promoter luciferase, 24 h; % of positive control, neutral wells = 0; activation, % at 12.5 µM; AID 588334; 300,000 tested, 0.75% active;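 active = mean activation of at least 80% with every replicate also reaching 80%; inconclusive = mean reaches 80% but some replicate falls short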;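 note: 0% = neutral control wells and 100% = parthenolide positive control wells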
miR-122 sensor – miR-122 inhibition in Huh7 cells | 340,000 tested, 0.3% active | activation (reporter increase), % at 12.5 µM | Huh7 miR-122 Renilla luciferase sensor, 48 h; neutral wells = 0, positive control = 100 | AID 602342;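 active = mean replicate activation score at least 90 and every replicate individually at or above 90; inconclusive = only one of the two criteria met; inactive = neither criterion met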;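 note: higher luciferase means less miR-122 activity so hits act as miR-122 inhibitors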
esBAF inh – inhibitors of esBAF chromatin remodeling in mouse ES cells; Bmi1-luciferase knock-in reporter, 24 h; 100% = twice the neutral-well signal; 350,000 tested, 2% active; reporter increase, % at 12.5 µM; in the data active = activation above about 40%; inconclusive = no clear call, values can overlap the other calls;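 note: 0% = median of the plate's neutral control wells and 100% = double that signal; a rise in the Bmi1 reporter signal indicates esBAF inhibition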
Wnt act – activators of Wnt/beta-catenin signaling; Wnt/beta-catenin reporter cell assay, activator, plate reader; activation, % at 9.35 µM; 300,000 tested, 1.2% active; AID 743398; in the data active = activation above about 30%, passing the limit was not always enough; inconclusive = no clear call, values can overlap the other calls;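 note: 0% = neutral control wells and 100% = positive control wells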
Env fusion inh – HIV envelope-mediated fusion inhibition; HeLa-JRFL Env/CEM21 cell fusion, luciferase; inhibition, % at 12.3 µM; 360,000 tested, 1.1% active; AID 651610;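 active = mean replicate inhibition score of at least 50 and every replicate individually at or above 50; inconclusive = only one of the two criteria met; inactive = mean below 50 and not all replicates reaching 50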;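 note: 0% = plate neutral controls and 100% = maraviroc near 300 nM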
Starred values were filed as active, the others as inactive; i = inactive; ? = inconclusive; . = no result shown; [ ] = another dose, or the depositor's remark. Hits are enriched below; roughly 3.4% of the tested compounds scored in any of these assays.

SMILES | MITF act | miR-122 sensor | esBAF inh | Wnt act | Env fusion inh
Cc1ccccc1Nc1nn2c(=O)c3ccc(C(=O)N4CCCC(C)C4)cc3nc2s1 (centres undefined) | . | -7 | -6 | -1 | -3
O=C(Nc1ccc(N=Nc2ccccc2)cc1)c1ccccc1Cl | 121* | . | . | . | -40
O=C(NCCCc1ccccc1)c1cccc(NC(=O)C2CCCC2)c1 | 7 | 1 | 3 | -4 | -27
CCCNC(=O)c1cc(-c2ccc3c(c2)OCO3)on1 | 53 | . | -10 | 33* | -35
Cn1c(SCC(=O)c2ccccc2)nnc1-c1ccco1 | 30 | -24 | 34 | 40* | -19
Cn1c(SCC(=O)O)nc2ccccc2c1=O | -2 | 1 | 3 | -1 | .
COc1ccc(/C(N)=N/OC(=O)c2cccs2)cc1 | 61 | . | . | 40* | -175
CC(C)(C)C(=O)Nc1ccc(C(=O)OC2CCCCC2)cc1 | 105* | -1 | 64* | . | .
O=C(O)[C@]1(S(=O)(=O)c2ccccc2)C[C@@H]2ON=C(c3cccc(Br)c3)[C@@H]2C1 | -14 | 4 | 6 | -2 | -8
O=C(Nc1ccc(OCC(F)(F)C(F)F)c(C(F)(F)F)c1)c1ccc(Cl)cc1 | -66 | -5 | -28 | . | 69*
CN=c1nc(-c2ccccc2)n(-c2ccccc2)s1 | -7 | -10 | 55* | 1 | -49
C=C1CC(/C=C/c2cc(OC)c(OC)c(OC)c2)OC1=O (centres undefined) | . | . | . | . | 15[16.7 µM]
COc1ccc2[nH]cc(/C=C/C(=O)c3ccccc3)c2c1 | ? | . | . | 39* | -193
CC(C)CN(C(=O)CCNC(=O)c1ccc([N+](=O)[O-])cc1)C1CCS(=O)(=O)C1 (centres undefined) | -2 | -2 | 0 | -2 | -3
Cc1ccc(C)c(NS(=O)(=O)c2cc(C(=O)NCc3ccco3)ccc2C)c1 | -3 | 200* | 5 | . | -125
CCCNC(=O)N1C[C@@H]2[C@H](c3ccccc31)[C@H](CO)N2C(=O)c1ccncc1 | . | 17[16.7 µM] | -5 | . | .
CC1Oc2ccccc2C=C1/C=N/NC(=O)c1ccccc1 (centres undefined) | 89* | . | . | 37* | -101
COCCCNC(=S)N1CCN(c2nc(-c3ccc(F)cc3)cs2)CC1 | -4 | -4 | 5 | -2 | 108*
COC(=O)c1ccc(/C=C2/SC(=S)N(CCCC(=O)Nc3ccc(O)cc3)C2=O)cc1 | -14 | . | . | 3 | 0
O=C(COc1ccc2c(c1)C(=O)CC1(CCCCC1)O2)NCc1ccccn1 | -2 | -3 | -4 | . | -48
CC(C)C#Cc1ccc2c(c1)O[C@@H](CN(C)C(=O)c1ccncc1)[C@@H](C)CN([C@@H](C)CO)S2(=O)=O | . | 3[16.7 µM] | 9 | . | .
N#C/C(=C\c1cccs1)C(=O)Nc1ccccn1 | 89* | . | . | 74* | -129
Cc1c(O)ccc(C(=O)COc2ccc(F)cc2)c1O | ? | -3 | 80* | . | .
Cc1noc(C)c1S(=O)(=O)N(C)C[C@H]1Oc2ccc(NS(=O)(=O)c3ccccc3)cc2CC(=O)N([C@H](C)CO)C[C@H]1C | . | 16[16.7 µM] | -11 | . | -5[16.7 µM]
Cc1c(C(=O)/C=C/N(C)C)nnn1-c1ccc(Cl)c(Cl)c1 | . | . | . | 48* | -3
SMILES | MITF act | miR-122 sensor | esBAF inh | Wnt act | Env fusion inh
O=C(Nc1ccc(Cl)c(Cl)c1)Nc1ccccn1 | 73 | 9 | 67* | 37* | -52
Oc1ccc(NC(=S)N=Nc2c(O)[nH]c3ccccc23)cc1 | 34 | -7 | 65* | ? | -27
CO[C@@H]1CN(C)C(=O)c2cc(NC(=O)c3ccccc3F)ccc2OC[C@H](C)N(C(C)=O)C[C@H]1C | . | . | -3 | . | -6[16.7 µM]
S=c1[nH]nc(C2CCCCC2)n1/N=C/c1ccncc1 | 1 | . | . | -25 | 56*
O=C(C[C@H]1C[C@H]2c3cc(NC(=O)NC4CCCC4)ccc3O[C@H]2[C@H](CO)O1)NCc1ccc(-c2ccccc2)cc1 | . | 2[16.7 µM] | 6 | . | .
O=C(Cc1ccccc1)n1nc(-c2ccco2)nc1SCc1ccccc1 | . | -5 | -7 | 20 | -61
C[C@H]1CNC(=O)c2c(C(=O)N3CCN(c4ccccc4)CC3)ncn21 | . | . | . | 3 | 79*
Cc1nc(C2COc3ccccc3O2)sc1C(=O)O (centres undefined) | 37 | . | 45* | 12 | -12
O=c1oc2ccc(Br)cc2cc1-c1nc2ccccc2o1 | 7 | -4 | 18 | -3 | .
O=C(Nc1ccc(Cl)c(Cl)c1)N1CC=CCC1 | 76 | -3 | 100* | . | .
COc1ccc(/C=C2/SC(=S)N(CCCC(=O)Nc3ccccc3C(=O)O)C2=O)cc1 | . | -5 | -62 | -7 | 28
COc1cccc(NC(=O)N2C[C@@H](O)COC[C@@H]3O[C@H](CC(=O)NCc4ccccc4F)CC[C@H]32)c1 | . | 1[16.7 µM] | 0 | . | .
C[C@@H]1CCCCO[C@H](CN(C)S(=O)(=O)c2ccc(Cl)cc2)[C@H](C)CN([C@H](C)CO)C(=O)c2cc(N(C)C)ccc2O1 | . | 17[16.7 µM] | -2 | . | 23[16.7 µM]
CN=c1scc(-c2cccs2)n1/N=C/c1ccccc1O | -86 | . | . | -12 | 57*
COc1ccc(-c2cc(-c3ccc(Cl)cc3)n[nH]2)c(O)c1 | 122* | . | . | 41* | -100
COc1ccc2c3c([nH]c2c1)[C@@H](CO)N(C(=O)c1cccnc1)CC31CCN(C(=O)Nc2cccc(F)c2)CC1 | . | . | . | . | -3[16.7 µM]
CCCN1C[C@@H](C)[C@H](OC)CN(C)C(=O)c2cc(NC(=O)Nc3cccc(OC)c3)ccc2OC[C@@H]1C | . | 23[16.7 µM] | 2 | . | .
CC(C)CN1C(=O)c2ccc(NC(=O)c3ccco3)cc2C1=O | 36 | 2 | . | 13 | 3
COc1cc(C(=O)N2CCN(c3ncnc4sc(C)c(C)c34)CC2)cc(OC)c1OC | -4 | 1 | -11 | -5 | 82*
CN(C)c1ccc(NC(=O)Nc2cccc3ccccc23)cc1 | 64 | -3 | 39 | 17 | -10
O=C(NC[C@H]1CC[C@H]2[C@H](CN2Cc2cccc(Cl)c2)O1)C1CCOCC1 | . | . | . | . | -18[16.7 µM]
COCCOc1cc(NC(=O)c2cccc(OC)c2)c(Cl)cc1Cl | -4 | . | . | -3 | -1
CCOC(=O)c1c(C)[nH]c(C(=O)OCc2ccccc2F)c1C | ? | . | 38 | 28 | -157
COc1ccc(NC(=O)COc2ccccc2F)cc1S(=O)(=O)N1CCCCC1 | 3 | . | -7 | -2 | 20
CCc1cnc(N2[C@H](C#N)[C@H](c3ccc(C#Cc4ccccc4F)cc3)[C@H]2CO)s1 | . | . | -56 | . | 65*[16.7 µM]
